Data from PubChem BioAssay AID588342 (National Center for Advancing Translational Sciences (NCATS), 2011).
The campaign covered roughly 360,000 compounds. About 25,000 (6.9%) were called active. About 9% were inconclusive and are not listed. For the sample, actives were picked, then their nearest neighbours and some compounds at random. Unmarked numbers belong to inactive results. The call rests on the fitted dose curve; in most records, active means well fitted inhibition curve with a large enough effect; inconclusive means small, poorly fitted or top-dose-only effect; inactive means flat fitted curve, though single readings scatter.

Molecular target: Luciferin 4-monooxygenase (Photinus pyralis) (UniProt P08659)
Assay: qHTS profiling assay for firefly luciferase inhibitor/activator using purifed enzyme and Km concentrations of substrates (counterscreen for miR-21 project); further: nearly all actives have a fitted effect of over 55% in size;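 on activity change, negative = inhibition: plate controls were vehicle for no effect and reference inhibitor for full effect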
Conditions: purified FLuc, luminescence inhibition; series mostly up to 57.5 µM; activity change, negative = inhibition: at the top concentration
Summary of the method: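 Purified P. pyralis luciferase, 10 nM final, with Km-level 10 uM D-luciferin and 10 uM ATP in 50 mM Tris acetate pH 7.5, 10 mM Mg acetate, 0.01% Tween-20, 0.05% BSA; 6-point qHTS titration about 60 µM downward; luminescence read.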
Potency means the concentration at half of the fitted maximal effect.

Chain of Luciferin 4-monooxygenase (Photinus pyralis) (P08659 whole entry, looked up): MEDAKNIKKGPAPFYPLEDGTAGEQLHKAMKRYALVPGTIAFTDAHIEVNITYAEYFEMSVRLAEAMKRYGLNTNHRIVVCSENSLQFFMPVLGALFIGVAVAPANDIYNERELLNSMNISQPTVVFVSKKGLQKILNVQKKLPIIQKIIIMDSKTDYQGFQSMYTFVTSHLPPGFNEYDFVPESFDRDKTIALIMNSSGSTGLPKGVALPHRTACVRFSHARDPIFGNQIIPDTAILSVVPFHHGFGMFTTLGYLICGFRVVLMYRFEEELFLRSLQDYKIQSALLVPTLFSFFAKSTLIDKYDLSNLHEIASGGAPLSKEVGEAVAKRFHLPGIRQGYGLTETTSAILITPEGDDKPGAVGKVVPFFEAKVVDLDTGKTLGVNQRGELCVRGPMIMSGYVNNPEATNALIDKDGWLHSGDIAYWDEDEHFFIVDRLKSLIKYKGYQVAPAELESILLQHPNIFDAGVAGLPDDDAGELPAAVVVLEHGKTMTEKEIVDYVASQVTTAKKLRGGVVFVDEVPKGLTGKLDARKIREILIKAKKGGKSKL

Row | SMILES | activity change, negative = inhibition [%] | Potency
1 | CC1CCc2noc(NC(=O)c3ccc([N+](=O)[O-])cc3)c2C1 (stereo unspecified) | -12 | –
2 | Cc1nc2ccccn2c(=O)c1NC(=O)c1c(F)cccc1F | 3.3 | –
3 | CCOc1ccccc1NC(=O)C1=C(C)Nc2ncnn2C1c1ccc(NC(C)=O)cc1 (stereo unspecified) | -2.67 | –
4 | COc1ccc(CNC(=O)CN2C(=O)NC3(CCCc4sccc43)C2=O)cc1 (stereo unspecified) | 2.42 | –
5 | Cc1cc(C)c(CN2CCN(C(=O)Cn3ccc(NC(=O)OCc4ccccc4)nc3=O)CC2)c(C)c1 | -0.647 | –
6 | COCCCNC(=O)c1c(NC(=O)c2cc(=O)c3cc(C)c(C)cc3o2)sc2c1CCCC2 | 0.689 | –
7 | Cc1ccc(-n2ncc3c(N4CCC(C(N)=O)CC4)ncnc32)cc1 | – | 12 µM (active)
8 | CC1CCCN(c2nc3c(S(=O)(=O)c4ccc(C(C)C)cc4)nnn3c3ccsc23)C1 (stereo unspecified) | 5.49 | –
9 | O=C(Nc1ccccc1)C1CCN(C(=O)c2ccc(Br)cc2)CC1 | 3.48 | –
10 | Oc1ccc(/C=N/NC2=NCCCCC2)c(O)c1 | – | 13.5 µM (active)
11 | O=C(CCS(=O)(=O)c1ccccc1)Nc1nc2c(s1)CCCC2 | -2.31 | –
12 | O=c1cc2nc(-c3ccccc3)nc(SCCOc3ccc(Cl)cc3)n2[nH]1 | -13 | –
13 | Cc1nn(Cc2ccccc2)c(C)c1C(=O)NCCCN1CCCC1=O | -2.49 | –
14 | COc1ccc(C(=O)Nc2ccc(CN3CCOCC3)cc2)cc1 | – | 12 µM (active)
15 | N#CCC(=O)N/N=C/c1cn(Cc2ccc3ccccc3c2)c2ccccc12 | 1.21 | –
16 | Oc1c(C=Nc2cccc3nsnc23)ccc2ccccc12 | – | 1.69 µM (active)
17 | COc1ccc(C(=O)/C=C/c2cccnc2)c(OC)c1 | – | 19 µM (active)
18 | CCC(=O)N1N=C(c2ccc(OC)cc2)CC1c1cn(-c2ccccc2)nc1-c1cccs1 (stereo unspecified) | 0.511 | –
19 | CCOC(=O)c1scc(-c2ccc(C)cc2)c1S(=O)(=O)Nc1cc(C)ccc1C | -14.5 | –

Row | SMILES | activity change, negative = inhibition [%] | Potency
20 | O=C(c1ccc(Cl)cc1)n1nc(-c2cccnc2)nc1NCc1ccc(F)cc1 | -0.314 | –
21 | Cc1ccnc(N2C(=O)c3ccc([N+](=O)[O-])cc3C2=O)c1 | -0.44 | –
22 | COCCN(C(=O)CSCc1ccc(C)cc1)c1c(N)n(CC(C)C)c(=O)[nH]c1=O | -1.29 | –
23 | CN(C)c1cccc(C(=O)Nc2nc3ccc(S(=O)(=O)NC(C)(C)C)cc3s2)c1 | -12.4 | –
24 | COC(=O)CC1=NN(c2ccccc2)C(=O)C1 | 1.6 | –
25 | COc1ccccc1C(=O)CSc1cccc[n+]1[O-] | -1.55 | –
26 | CCOC(=O)CSc1nnc(-c2ccc([N+](=O)[O-])cc2)o1 | -18 | –
27 | COc1ccc(OC)c(CN2CCN(C(=O)CNC(=O)c3cc(C)cc(C)c3)CC2)c1 | 0.562 | –
28 | Cc1ccc(C)c(NC(=O)COC(=O)CSc2ccccc2)c1 | 6.9 | –
29 | COc1ccc(-c2cn3c(n2)sc2cc(C(=O)Nc4ccccc4F)ccc23)cc1 | -7.07 | –
30 | CCOC(=O)c1c(NC(=O)CSc2cn(CCNC(=O)c3cccc(C(F)(F)F)c3)c3ccccc23)sc2c1CCC2 | 4.53 | –
31 | CCCNc1ncnc2c1c(-c1ccccc1)cn2-c1ccc(OCC)cc1 | -5.23 | –
32 | O=S(=O)(c1ccc(Br)c2ccccc12)N1CCOCC1 | 1.95 | –
33 | C/C(=N\NC(=O)Cc1ccc(Cl)cc1)c1ccccn1 | 5.25 | –
34 | Cc1nn(Cc2ccccc2)c(C)c1CNC(=O)c1ccc(F)c(S(=O)(=O)N2CCOCC2)c1 | 5.42 | –
35 | Cc1nc2cc(NCc3cccs3)ccc2n1C | – | 15.1 µM (active)
36 | CCN(CC)Cc1cc(C(C)=O)ccc1O | -1.11 | –
37 | Cc1ccccc1NC(=O)c1cc2c([nH]c1=O)CC(C)(C)CC2=O | -15.2 | –
38 | Cc1ccc(C(=O)Nc2ccc(OCc3cc(=O)n4c(C)csc4n3)cc2)cc1 | -1.13 | –

Row | SMILES | activity change, negative = inhibition [%] | Potency
39 | c1ccc2sc(NN=C3CCCC3)nc2c1 | – | 2.69 µM (active)
40 | O=C(Nc1ccccc1F)C(c1ccccc1)N1Cc2ccccc2C1=O (stereo unspecified) | 4.63 | –
41 | CCOc1ccccc1-c1cc(C(=O)N2CCOCC2)c2ccccc2n1 | 0.51 | –
42 | COCCCNC(=O)c1ccc(NC(=O)c2nsc3ccccc23)cc1 | – | 16.9 µM (active)
43 | CCCCn1cc(S(=O)(=O)c2ccc(OCC)cc2)c(=O)c2cc(OC)c(OC)cc21 | 0.657 | –
44 | Cc1cc(C)nc(N/N=C/c2ccc([N+](=O)[O-])o2)n1 | -13.7 | –
45 | Cc1c(CNC(C)c2ccccc2)c(C(=O)O)c(C)n1Cc1c(F)cccc1Cl (stereo unspecified) | -7.24 | –
46 | COc1ccc(C(=O)Nc2ccccc2C(=O)N/N=C/c2ccccc2OC)cc1 | – | 0.0757 µM (active)
47 | COCCCNC(=O)c1ccc2c(c1)ncn2-c1ccccc1OC | -6.89 | –
48 | Cn1c(NC(=O)c2ccc3c(c2)OCO3)cc(=O)n(C)c1=O | 0.456 | –
49 | CS(=O)(=O)c1ccc2c(c1)SC1=NC(=O)/C(=C/c3ccco3)C(=N)N12 | – | 10.7 µM (active)
50 | c1csc(-c2nnc(COc3ncnc4sccc34)o2)c1 | 4 | –
51 | CC(C)(C)OC(=O)Nc1ccc([C@@H](NC(=O)OC(C)(C)C)C(=O)OC(C)(C)C)cc1 | 2.72 | –
52 | CC(C)CNC(=O)COC(=O)/C=C/c1ccccc1[N+](=O)[O-] | -0.249 | –
53 | Cc1cccc(-n2cnc(C(=O)Nc3cccnc3)c2)n1 | – | 10.7 µM (active)
54 | CCOC(=O)Cn1c(=O)n(-c2ccccc2OC)c2nc(-c3cccc(F)c3)nc(C(N)=O)c21 | -8.14 | –
55 | COc1ccc(/C=N/Nc2ncnc3sc4c(c23)CCCC4)cc1O | – | 1.69 µM (active)
56 | CN(Cc1ccccc1)c1ccc(-c2nc(-c3ccccc3)no2)cc1[N+](=O)[O-] | -3.2 | –
